Measurements as given in PubChem BioAssay (NCI).
The panel holds about 79,000 compounds, 15% with a hit somewhere; the sample as a whole holds those more often. No stated cut-off is given here; in the data, active means growth inhibition above about 70%; inactive means the rest.

Columns and labels:
[1] = NCI Yeast Anticancer Drug Screen. Data for the rad50 strain (AID 155);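 further: 0% = growth of vehicle-only cultures of the same strain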; details: S. cerevisiae rad50 strain growth inhibition; at 50.0 µM; active compounds read high
How it was run: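 DNA repair mutant yeast, compound exposure, growth read-out; inhibition is taken relative to vehicle.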

[2] = NCI Yeast Anticancer Drug Screen. Data for the mec2-1 strain (AID 157); details: S. cerevisiae mec2-1 strain, at 50.0 µM, active compounds read high
How it was run: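 Cells of the genetically defined mec2-1 yeast strain are incubated with test compound. Inhibition of growth is calculated against vehicle-treated controls.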

[3] = NCI Yeast Anticancer Drug Screen. Data for the sgs1 mgt1 strain (AID 161);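 further: 0% = growth of cultures given vehicle only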; details: S. cerevisiae sgs1 mgt1 strain, at 50.0 µM, active compounds read high
How it was run: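 Read-out: growth inhibition vs vehicle controls. Cells: mutant yeast strain deficient in DNA damage repair.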

[4] = NCI Yeast Anticancer Drug Screen. Data for the cln2 rad14 strain (AID 165);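 further: 0% = growth equal to vehicle treated cultures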; details: S. cerevisiae cln2 rad14 strain, at 50.0 µM, active compounds read high
How it was run: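 The screen exposed genetically defined yeast (cln2 rad14) to test compounds and scored growth inhibition relative to vehicle-treated controls.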

[5] = NCI Yeast Anticancer Drug Screen. Data for the bub3 strain (AID 167); details: S. cerevisiae bub3 mutant strain, at 50.0 µM, active compounds read high
How it was run: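 In this screen, a yeast mutant lacking normal mitotic checkpoint function is challenged with compound. Relative growth versus vehicle gives the inhibition value.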

[6] = NCI Yeast Anticancer Drug Screen. Data for the mlh1 rad18 strain (AID 175); details: S. cerevisiae mlh1 rad18 strain growth inhibition; at 50.0 µM; active compounds read high
How it was run: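 Compound-treated yeast growth, normalised to vehicle controls. Strain bears defined DNA repair mutations.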

Measured: growth inhibition

CCNC(=O)COc1ccc(Br)cc1Br
inactive: [1] -3.7% | [2] -5.2% | [3] -3.8% | [4] 11.2% | [5] 8.4% | [6] 15.2%

COC(=O)NC(S(=O)(=O)O)S(=O)(=O)O
inactive: [1] 6.2% | [2] 11.6% | [3] 0.85% | [4] 2.65% | [5] 16.5% | [6] 1.7%

CCC1CCCCC1O (configuration not stated)
inactive: [1] 1.6% | [2] -7% | [3] -30.5% | [4] 7.35% | [5] -22.7% | [6] 6.1%

C=C(C)c1ccc(F)cc1
inactive: [1] 3.9% | [2] -7.5% | [3] -1.65% | [4] 4.2% | [5] -2.05% | [6] 0.55%

COc1ccc2nc(NC(=O)C(=O)C(C(=O)c3ccccc3-c3ccccc3)C3OC(=O)c4ccccc43)sc2c1 (configuration not stated)
inactive: [1] -3.6% | [2] 9.75% | [3] -14.2% | [4] 0.7% | [5] -1.1% | [6] -16.1%

O=C(Cl)N(C1CCCCC1)C1CCCCC1
inactive: [1] -19% | [2] -8.8% | [3] -1.5% | [4] -10.9% | [5] 2.35% | [6] -12.9%

CN(C)CC1CCC(=C2CCCC2)C1=O (configuration not stated)
inactive: [1] -8.9% | [2] -10.7% | [3] 11.8% | [4] 6.2% | [5] 3.6% | [6] 20.6%

Cc1noc(NC2=CC(=O)C(=O)c3ccccc32)c1C
inactive: [1] 34.8% | [2] 8.45% | [3] 40.8% | [4] 8% | [5] 28.6% | [6] 42.7%

N#CCCCCN1CCCCC1
inactive: [1] -4.85% | [2] -20.9% | [3] -9.95% | [4] 9.8% | [5] -14.6% | [6] 13.6%

COc1ccc2c(c1)CCC1=C2CCC2=CC(=O)CC[C@@]21C
inactive: [1] 5.4% | [2] 16.6% | [3] 4.4% | [4] 2.5% | [5] 38% | [6] -12.1%

Nc1ccc2[nH]c(=O)c(=O)[nH]c2c1
inactive: [1] 2% | [2] 14.7% | [3] -24.1% | [4] 4.95% | [5] 1.1% | [6] 14.8%

Clc1ccc2ccccc2n1
inactive: [1] 15.1% | [2] -1.65% | [3] -6.4% | [4] -23.1% | [5] 9.8% | [6] -8.15%

Cc1nc(C)c(C(=O)NNC(N)=S)cc1C(=O)NNC(N)=S
inactive: [1] -10.2% | [2] -16.6% | [3] 0.95% | [4] -5.6% | [5] -27.6% | [6] -8.9%

Cc1ccc(C(=O)OC2CCCC2)cc1
inactive: [1] 7.85% | [2] -0.7% | [3] 0.85% | [4] -7.7% | [5] -15.7% | [6] 4.1%

Cc1cccc(C)c1NC(=S)N(CCC#N)Cc1ccccc1
inactive: [1] 6.8% | [2] 1.45% | [3] 1.9% | [4] -4.55% | [5] 12.3% | [6] -11.1%

O=C(Cc1ccccc1)NN1C(=O)/C(=C\c2ccccc2O)SC1=Nc1ccccc1
inactive: [1] 1.15% | [2] -6.3% | [3] 31.4% | [4] 13.5% | [5] -6.95% | [6] 7.25%

O=C1COC(=O)/C1=C/c1ccccc1
inactive: [1] -0.4% | [2] -7.85% | [3] -4.75% | [4] 2.3% | [5] -15.8% | [6] -1.05%

CCS(=O)(=O)CCNC(=O)NS(=O)(=O)c1ccc(C)cc1
inactive: [1] -2.2% | [2] -7.85% | [3] -11.8% | [4] -1.2% | [5] 7.7% | [6] 0.9%

N#CC(C#N)=C(O)/C(=C/c1ccccc1[N+](=O)[O-])NC(=O)c1ccccc1
inactive: [1] 2.75% | [2] -5.6% | [3] -3.65% | [4] 23.9% | [5] 1.75% | [6] 40.4%

COC(=O)NC1(NC(=O)OC)NC(=O)c2cc(OC)c(OC)cc2N1
inactive: [1] 6.25% | [2] -10.4% | [3] 27.4% | [4] -16.5% | [5] 6.55% | [6] 5.75%

Cc1cc2nnnn2c2ccccc12
inactive: [1] -30.1% | [2] -20.6% | [3] -17.1% | [4] -2.35% | [5] -6.8% | [6] -19.8%

CC(O)C(NC(=O)Nc1ncnc2nc[nH]c12)C(=O)O (configuration not stated)
inactive: [1] 8.8% | [2] 4.3% | [3] -2% | [4] 7.75% | [5] -14.2% | [6] 16.9%

CC(=O)[CH-]C(=O)c1ccccc1.CC(=O)[CH-]C(=O)c1ccccc1.CC(C)CCCC(C)[C@H]1CCC2[C@@H]3CC=C4C[C@@H]([O-])CC[C@]4(C)C3CC[C@@]21C.CC[O-].[Ti+4] (some centres not stated)
inactive: [1] 11.2% | [2] 0.05% | [3] 10.2% | [4] -33.9% | [5] 23.2% | [6] 3.85%

CCCCCCOC(=O)C[n+]1ccc(C(N)=O)cc1
inactive: [1] 2.45% | [2] 17.1% | [3] -15.2% | [4] -14.8% | [5] -18.8% | [6] -1.9%

Cc1ccc(N=C(Nc2ccc(C)cc2)C(c2ccccc2)c2ccccc2)cc1
inactive: [1] 12% | [2] -1.85% | [3] 5.9% | [4] 7.65% | [5] 6.5% | [6] 30.6%

COC(=O)c1ccc(C)[nH]1
inactive: [1] -12.8% | [2] 10.4% | [3] -22.2% | [4] 26.6% | [5] 6.4% | [6] -1.8%

O=C(Nc1ccc(Cl)cc1)Nc1nnc2nc(C3(c4nc5nnc(NC(=O)Nc6ccc(Cl)cc6)n5[nH]c4=O)Cc4ccccc4C3=O)c(=O)[nH]n12
inactive: [1] 29.5% | [2] -1.6% | [3] 8.3% | [4] 12.9% | [5] 8.75% | [6] 2.3%

Cn1nnnc1CC(=O)O
inactive: [1] 1.3% | [2] -12.9% | [3] 1.15% | [4] -22.8% | [5] -2.05% | [6] -12.5%

Cc1ccc(C(C)C)cc1NC(=O)/C=C/c1ccccc1
inactive: [1] 10.2% | [2] 36% | [3] 36.6% | [4] -15.2% | [5] 23.9% | [6] 55%

CCCCCC(=O)/C=C/Sc1n[nH]c(=O)[nH]c1=O
inactive: [1] 60.5% | [2] 41.1% | [3] 64.2% | [4] 27.9% | [5] 55% | [6] 62.1%

O=C(Nc1cc2ccccc2cc1C(=O)O)Nc1cccc2ccccc12
inactive: [1] 10.2% | [2] 7% | [3] 32.6% | [4] 6.2% | [5] 20.1% | [6] 30.3%

Cc1cc(C)c(C(=O)c2ccccc2C(=O)O)c(C)c1
inactive: [1] 0.05% | [2] 11.1% | [3] 3.05% | [4] -89% | [5] 24.5% | [6] -12%

c1ccc(SCCCCSc2ccccc2)cc1
inactive: [1] 17.1% | [2] 5.05% | [3] -2.55% | [4] -38% | [5] 14.1% | [6] 43%

Cc1cc(C)c(C(=O)CC(C)C)c(C)c1
inactive: [1] -8.15% | [2] -3% | [3] 4.2% | [4] 24.6% | [5] -3.45% | [6] -4.2%

Cc1ccc(C(=O)Nc2ccc([N+](=O)[O-])cc2)cc1
inactive: [1] 4.2% | [2] -6.75% | [3] -0.35% | [4] -2.75% | [5] -5.35% | [6] -2.95%

N/N=C1\CC(=O)NC(=O)N1
inactive: [1] -2.15% | [2] -11.1% | [3] 1.9% | [4] 1.8% | [5] 3.05% | [6] 0.05%

CC(=O)Nc1ccc(S(=O)(=O)NC(=O)NCCC(C)C)cc1
inactive: [1] 1.95% | [2] 2.45% | [3] 9.8% | [4] -20.2% | [5] 8.6% | [6] 7.85%

CC(=O)Nc1cnc2ccccc2c1
inactive: [1] 9.65% | [2] -0.4% | [3] 7.1% | [4] -2.8% | [5] 4.6% | [6] -15.7%

COc1cc2c(c(OC)c1OC)CCCC2=O
inactive: [1] 0.2% | [2] -10.4% | [3] -4.5% | [4] -130% | [5] -4.7% | [6] -4.9%

CC1(C=O)CCCC2(C)[C@@H]1CCC13CC(CC[C@H]12)C(C(=O)O)C3 (some centres not stated)
inactive: [1] 28.9% | [2] 30.6% | [3] 22.6% | [4] 14.3% | [5] 26.8% | [6] 16.7%

COc1cccc(N(CN2C(=O)CCC2OC)C(C)=O)c1 (configuration not stated)
inactive: [1] 4.2% | [2] 7.35% | [3] 12.9% | [4] 19.3% | [5] -7.35% | [6] -31.4%

CC(=O)CC(C)=NCCCCN=C(C)CC(C)=O
inactive: [1] -12.6% | [2] -29.1% | [3] 5.55% | [4] 5.35% | [5] -25.2% | [6] -17.3%
